Drawing on PubChem BioAssay (NCI), this text covers growth for 31 compounds.

The structures appear in SMILES notation. About 83,000 compounds went through this panel and 20% of them were active in at least one assay; those are over-represented in the sample as a whole.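 Interpretation: 100, growth as untreated; towards 0, rising growth inhibition; 0, no net growth; 0 to -100, cell death. Compounds scoring below 10 were considered active.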 The source made the active and inactive calls.

The experiment deals with OVCAR-4 ovarian. Kind of experiment: NCI-60 one-dose screen, 48 h (100 = growth as untreated, 0 = no growth, -100 = all killed). The note with it: 10 µM unless noted.
In the case of `O=C(Nc1ccc(S(=O)(=O)N2CCCCC2)cc1)C(Cl)Cl`, the growth was 104% (inactive).
On to `O=C(c1ccc(Cl)cc1)C1[C@H](c2ccccc2Cl)[C@@H](c2ccccc2)NC12C(=O)Nc1ccccc12` (stereo partly specified), for which the growth is 2.24% (active).
Under `O=C(c1ccc(O)cc1)C1[C@H](c2ccc(Cl)cc2)[C@@H](c2ccccc2)NC12C(=O)Nc1ccccc12` (stereo partly specified) stands 9.88% (active).
On to `Cc1ccc2nc(SCc3ccccc3F)n(-c3ccccc3)c(=O)c2c1`, for which the growth was 98.9% (inactive).
Regarding `CCCCNc1ccc2c3c(cccc13)C(=O)N(NCC(O)COc1ccc3c(C)cc(=O)oc3c1)C2=O` (stereo unspecified), the growth was 74.6% (inactive).
In the case of `c1n[nH]cc1-c1nc2ccc3[nH]ncc3c2c2c1CC1(CC2)COC1`, the growth is 89.7% (inactive).
On to `CCN1CCN(Cc2ccc(C(=O)Nc3cccc(Nc4ccc5c(OC)cccc5n4)c3)cc2C(F)(F)F)CC1`, for which the growth was -53.1% (active).
On to `O=C(NN1C(=O)/C(=C/C=C/c2ccc([N+](=O)[O-])o2)SC1=S)c1ccc([N+](=O)[O-])cc1`, for which the growth is -99% (active).
Take `C=CCn1c(O)c(N=Nc2nc(-c3cc4ccccc4oc3=O)cs2)c2ccccc21`: the growth was 80.9% (inactive).
Under `CCCCCCCCCCCCCCCCCC(=O)Nc1ccc(OC)cc1` stands 113% (inactive); under `Cn1cc(-c2cc(N)n3nc(-c4c[nH]c5ccc(Cl)cc45)cc3n2)c2cc(Br)cnc21`, -54% (active); under `COC(=O)c1ccc(-c2c(-c3ccccc3)c(F)c3oc(C(=O)OC)c(N)c3c2-c2ccccc2)cc1`, 97.6% (inactive).
For `COc1ccc(-c2nc3ccccc3n2CC(=O)N=Nc2c(O)[nH]c3ccc(Br)cc23)cc1`, the growth was 91.3% (inactive).
As for `O=C(N/N=C/c1c[nH]c2ccccc12)Nc1ccccc1Cl`, the growth was 53.9% (inactive).
On to `COc1ccc(CCC2NCCc3c(Br)c4c(c(OC)c32)OCO4)cc1` (stereo unspecified), for which the growth was 42.4% (inactive).
For `CN(C)c1nc(NCCNS(=O)(=O)c2ccc(C(=O)/C=C/c3ccc(Cl)cc3)cc2)nc(N2CCOCC2)n1`, the growth is 60% (inactive).
On to `COc1ccccc1NC(=O)N/N=C/c1c[nH]c2ccccc12`, for which the growth is 61.2% (inactive).
Regarding `O=C1/C(=C/c2cnc(-c3ccccc3)s2)SC(=S)N1Cc1ccc2c(c1)OCO2`, the growth is 77.5% (inactive).
With `N#CC1=C(c2cccs2)Nc2c(c(-c3ccccc3)nn2-c2ccccc2)C12C(=O)Nc1ccccc12` (stereo unspecified), the growth is 29.2% (inactive).
For `COc1ccc2[nH]c(=O)cc(-n3ncc(C(=O)/C=C/c4cc(OC)c(OC)c(OC)c4)c3C)c2c1`, the growth was 36.5% (inactive).
For `C[C@H](NC(=O)c1ccc2c(-c3ccc(C(F)(F)F)cc3)cccc2c1)c1ccccn1`, the growth was 42% (inactive).
For the compound `Cn1cc(Nc2ncnc(-c3ccc(N4CCCC4)c(C#N)c3)n2)cn1`, the growth was 78.9% (inactive).
As for `CCCCCCCCc1cccc(CC(=O)Nc2ccc(C)cc2C(=O)O)c1`, the growth is 86.1% [25 µM] (inactive).
Under `O=C1CCC(N2C(=O)c3cccc(NCCCCCC(=O)N4CCN(c5ccc6nc7c(nc6c5C(F)(F)F)C(=O)c5ncccc5C7=O)CC4)c3C2=O)C(=O)N1` (stereo unspecified) stands -83.4% (active); under `CN1C(=O)/C(=C\C(=O)c2cc3ccccc3oc2=O)c2ccccc21`, 74.8% (inactive); under `Cc1ccc2nc(NC(=O)Nc3cccc(Cl)c3)sc2c1`, 99.5% (inactive).
As for `O=C1Nc2ccccc2/C1=C\c1ccc(OCC(=O)c2ccc(Br)cc2)cc1`, the growth is 58.2% (inactive).
With `COc1ccc2[nH]cc(-c3cc(N)n4nc(-c5c[nH]c6ccccc56)cc4n3)c2c1`, the growth is 30.9% (inactive).
Under `Cn1cc(-c2cc(N)n3nc(-c4c[nH]c5ccc(Cl)cc45)cc3n2)c2cccnc21` stands -42% (active).
Turning to `Cc1ccc(-c2cc(C(=O)N=Nc3c(O)[nH]c4ccc(F)cc34)c3ccccc3n2)cc1`, the growth is 1.07% (active).
For `O=C(NN1C(=O)/C(=C/C=C/c2ccc([N+](=O)[O-])o2)SC1=S)c1ccncc1`, the growth was -97.6% (active).
